# Results from PubChem BioAssay (NCI).
# This is part of a sample that, as a whole, favours compounds with a hit. Of some 83,000 tested, about 20% had one in any assay.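 For each line, cells grew in 96-well plates with the test compound present at a single concentration for 48 hours.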 A number with no mark means an inactive call. Calls of active or inactive are those of the source. The calls were made as follows: active = growth percent below 10; inactive = the rest.
# System: HL-60(TB) leukemia
# Experiment: NCI-60 one-dose screen, 48 h (100 = growth as untreated, 0 = no growth, -100 = all killed)
# Conditions: 10 µM unless noted
row,Compound,growth
1,COc1ccc2c(c1)Oc1nc(N)c(C#N)c(N)c1C2Sc1ccc(C)cc1 (configuration not stated),-22.3% (active)
2,O=C(CSc1nnc(-c2ccc(Cl)cc2)n1-c1ccccc1)Nc1ccc(F)cc1,95.3%
3,COc1ccc2c(c1)c(CC(=O)[Se]CCC#N)c(C)n2C(=O)c1ccc(Cl)cc1,-43.8% (active)
4,CCN(CC)c1ccc(/C=N/NC(=O)c2ccc(NS(C)(=O)=O)cc2)c(O)c1,0.843% (active)
5,COC[C@]12CC[C@@H](C)[C@H](C)[C@H]1C1=CC[C@@H]3[C@@]4(C)CCCNC(C)(C)[C@@H]4CC[C@@]3(C)[C@]1(C)CC2,-47.1% (active)
6,COc1ccc(-c2nc(SCC(C)C)nc(N/N=C\c3cccc([N+](=O)[O-])c3)c2C#N)cc1,85.1%
7,C/C(=N/NC(N)=S)c1ccc(Nc2nc(SCC(C)C)nc(-c3ccc(F)cc3)c2C#N)cc1,73.9%
